# Screening data (PubChem)
# Compounds with a hit are over-represented: about 5.4% of the library has one in this group of screens.
# ALR inh: human ALR oxidase inhibition via reduced H2O2 | P55789 | purified ALR, DTT oxidation, H2O2 HRP-luminol luminescence | inhibition, % (no concentration beside the values) | 3.8% of 290,000 active;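 active means mean replicate inhibition above about 79%, with every replicate also reaching it, limit read from the data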
# Target sequence (P55789 whole entry, looked up): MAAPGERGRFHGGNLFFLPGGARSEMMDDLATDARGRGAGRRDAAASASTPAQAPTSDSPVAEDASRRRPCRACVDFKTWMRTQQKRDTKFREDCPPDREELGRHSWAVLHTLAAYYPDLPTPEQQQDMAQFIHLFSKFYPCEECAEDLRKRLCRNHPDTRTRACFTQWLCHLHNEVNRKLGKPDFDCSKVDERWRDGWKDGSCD
# aDG glyco act: increases alpha dystroglycan glycosylation | Pro5-aDG cells, alpha-DG glycosylation AlphaScreen (IIH6); 0% Pro5, 100% B10-LARGE cell signal | activation, % at 10 µM | 0.22% of 360,000 active | AID 624168;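 active means activation of at least 8% versus controls, or a plate z-score of at least 8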;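 further: Pro5 are CHO cells carrying HIG-tagged alpha-DG that lacks glycosylation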
# APOBEC3G inh: blocks human APOBEC3G single-stranded DNA deamination. 0.28% of 330,000 active. inhibition, % at 20 µM. Q9HC16. recombinant A3G, ssDNA deamination FAM/TAMRA fluorescence;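 active means inhibition of at least 40% at 20 µM, with no more than 30% in the related APOBEC3A deaminase screen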;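 further: plate controls were DMSO wells with A3G for no effect and wells lacking A3G enzyme for full effect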
# APOBEC3A inh: inhibitors of human APOBEC3A DNA deaminase. P31941. recombinant A3A, FAM/TAMRA ssDNA deamination fluorescence. inhibition, % at 20 µM. 0.41% of 330,000 active. AID 493011;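 active means at least 40% inhibition at 20 µM here, with at most 30% in a related deaminase screen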;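 further: plate controls were A3A with DMSO for no effect and wells lacking A3A enzyme for full effect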
# Target sequence (P31941 whole entry, looked up): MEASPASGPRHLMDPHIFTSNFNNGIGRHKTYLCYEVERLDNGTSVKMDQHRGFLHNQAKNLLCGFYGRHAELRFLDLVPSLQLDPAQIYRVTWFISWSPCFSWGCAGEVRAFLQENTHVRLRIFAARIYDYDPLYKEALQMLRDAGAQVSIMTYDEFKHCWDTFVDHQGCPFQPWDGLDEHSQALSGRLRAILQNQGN
# rCAG binder: binds r(CAG) RNA repeats. r(CAG) RNA repeat, TO-PRO-1 dye displacement fluorescence. inhibition, % at 3 µM. 1.3% of 370,000 active. AID 651821;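 active means inhibition above the plate cutoff, the mean of all test compounds on that plate plus 3 SD, cut at about 35% in these data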;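 further: 0% = DMSO alone and 100% = 100 µM mitoxantrone as full dye displacement; higher means more dye released from RNA so lower well fluorescence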
# PHOSPHO1 block: blocks human PHOSPHO1 phosphatase activity. recombinant PHOSPHO1, absorbance phosphatase assay. 1.1% of 290,000 active. Q8TCT1. inhibition, % at 13.3 µM. AID 1565; in the data active means inhibition above about 60%
# Numbers without * were called inactive; . = no result given.
SMILES,ALR inh,aDG glyco act,APOBEC3G inh,APOBEC3A inh,rCAG binder,PHOSPHO1 block
Nc1ccc(C(=O)OCCCc2nc3ccccc3[nH]2)cc1,-2.4,0.1,0.0,7.8,0.4,22.9
O=C(CCl)Nc1cccc(-c2cnc3ccccc3n2)c1,-12.0,-0.5,-1.3,4.4,2.4,10.1
CCNc1nc(NCC)n2c(SCc3ccc(F)cc3)nnc2n1,-5.7,0.4,-7.5,-1.3,-4.9,-13.5
Cc1cc(N)n2nc(C)c(-c3ccc(Cl)cc3)c2n1,.,0.7,-3.3,-3.5,1.0,16.8
Cc1c(NC(=O)Nc2cccc(F)c2)c(=O)n(-c2ccccc2)n1C,-6.6,-0.1,-4.7,-2.5,1.1,61.0*
CCCC(=O)Nc1sc(C(=O)OC)c(C)c1C(N)=O,-11.9,-0.3,14.1,-0.7,1.9,76.7*
Cc1cc(N2CCOCC2)nc2ccc(NC(=S)NC(C)C)cc12,92.7*,0.4,-7.1,-5.4,7.5,28.4
Cc1cc(O)cc(C)c1NS(=O)(=O)c1ccc2ccccc2c1,78.7*,0.0,-6.8,-2.5,2.2,28.4
COCC(=O)N[C@H]1C[C@@H]2O[C@@H](CO)CC[C@@H]2O[C@@H]1CCc1ccc(-c2ccccc2)cc1,.,.,.,.,4.4,.
C=CCn1c(C(CCCC)CC(O)COCCC)n[nH]c1=S (configuration not stated),91.8*,-0.2,11.3,-2.5,-2.1,23.4
FC(F)(F)C1=CC(c2ccc(Br)cc2)=NCCN1,100.0*,-0.2,-3.2,-0.4,-2.7,1.7
CN(CCc1ccccc1)C(=O)c1ccc(NC(=O)Cc2ccc(NC(=O)C3CCN(C(=O)C4CCC4)CC3)cc2)cc1,.,0.1,.,.,2.0,.
C=CCn1c(-c2cccn(Cc3ccc(Cl)cc3Cl)c2=O)n[nH]c1=S,.,0.3,20.2,-5.2,3.7,32.5
Cc1ccc(-c2nc3cnccn3c2Nc2ccccc2)o1,98.2*,0.2,18.8,-6.0,8.8,-4.5
CC1(C)CC(=O)c2cnn(-c3nc4ccccc4[nH]3)c2C1,93.7*,-0.4,0.2,8.4,-0.6,-7.0
Cn1c(=O)c(=O)n(C)c2cc(S(=O)(=O)N3CCN(c4ccccc4Cl)CC3)ccc21,.,.,.,.,6.2,.
CSC(=NC#N)N1CCN(c2ccc(Cl)cc2)CC1,97.3*,1.3,-3.0,-2.4,-3.8,54.6
COc1cccc(-c2nc(CS(=O)(=O)CC(=O)NCCCOC(C)C)c(C)o2)c1,93.9*,0.1,-7.9,-2.3,-7.4,-10.4
COc1ccc2nc(NNC(=O)C3COc4ccccc4O3)sc2c1 (configuration not stated),98.7*,0.1,-3.8,-1.5,9.3,-3.7
O=C(CNS(=O)(=O)c1ccc2ccccc2c1)OCc1csc(-c2ccccc2)n1,98.6*,-0.1,1.8,9.8,3.2,-6.0
Cn1c(-c2cccc(Br)c2)cnc1NCc1cccnc1,85.4*,0.6,0.6,2.0,0.5,17.6
COc1ccc(S(=O)(=O)Nc2ccc3c(c2)C(=O)N([C@H](C)CO)C[C@H](C)[C@H](CN(C)C(=O)Nc2ccc(F)cc2)OCCCC[C@@H](C)O3)cc1,.,.,.,.,11.3,.
C=CCn1c(SCC(=O)c2ccc(Cl)cc2)nnc1-c1ccc2c(c1)OCO2,92.3*,0.2,-6.9,-2.5,-5.8,-5.8
CCc1nc2ccc(C(=O)NCCC(C)C)cn2c1N(C)Cc1ccc(OC)cc1,.,0.7,.,.,3.2,.
O=C(NCC1CCN(C(=O)C(=O)c2cc3ccccc3o2)CC1)c1cccnc1,.,.,.,.,0.7,.
SMILES,ALR inh,aDG glyco act,APOBEC3G inh,APOBEC3A inh,rCAG binder,PHOSPHO1 block
COc1ccc(NC2CCCN(C(=O)c3csc(C)n3)C2)cc1 (configuration not stated),99.3*,-0.2,-5.6,-5.7,-1.4,28.7
O=C(CN1CCN(S(=O)(=O)c2ccc(Cl)cc2)CC1)c1ccc(O)c(O)c1,98.8*,0.1,-6.9,-3.8,.,36.8
COc1ccccc1/C=c1\sc2nc(-c3ccccc3OC)nn2c1=O,-4.8,0.0,-4.4,-2.3,28.4,86.9*
COc1ccc(CCNC(=O)Nc2ccc3c(c2)[C@@]2(CC(=O)N(CC(C)C)C2c2ccccc2)C(=O)N3C)cc1OC (some centres not stated),.,.,.,.,6.1,.
CC1COCC(C)N1S(=O)(=O)c1ccc2c(c1)CCN2C(=O)C1CCC1 (configuration not stated),.,.,.,.,1.6,.
CCC1CCC2(CC1)NNC(=S)NN2,-0.6,0.1,-1.4,2.8,0.1,97.4*
CC1(C(=O)NS(C)(=O)=O)CCN1C(=O)CC(c1ccccc1)c1ccccc1 (configuration not stated),.,-0.2,.,.,6.0,.
CCCCNc1cccc2c1S(=O)(=O)N[C@H](Cc1ccccc1)CO2,.,.,.,.,1.7,.
CCOC(=O)C(CNc1ccc(OCc2ccccc2)cc1)NC(=O)c1ccccc1 (configuration not stated),.,.,.,.,4.1,.
O=C1NC(C(=O)O)=CC(c2ccc([N+](=O)[O-])cc2)N1 (configuration not stated),78.1*,0.0,4.0,-3.1,3.0,3.8
Cc1cc(C(=O)NC2CC(C)(C)Cc3c2cnn3-c2cccc(F)c2)n(C)n1 (configuration not stated),4.4,0.2,0.2,-4.2,-9.9,32.7
O=C(c1ccc2c(c1)OCO2)N1CCN(c2ccc(F)cc2)CC1,96.7*,0.0,0.0,-0.7,-5.8,0.6
CCOC(=O)c1cccc(NC(=O)CN(C)S(=O)(=O)c2ccc(C)c(C)c2)c1,.,.,.,.,3.0,.
CCCCCCCCN1C(=O)[C@@H](CC(=O)NCCCOC)C[C@@]2(C(=O)OC)C1=C[C@H](COCc1ccccc1)O[C@@H]2C,.,.,.,.,5.0,.
CCOC(=O)N1CCN(c2c(NCCCN(C)c3ccccc3)c(=O)c2=O)CC1,99.2*,-0.1,-8.4,-7.1,-1.6,26.1
COc1ccccc1NC(=S)NNC(=O)c1c(Cl)c(C)nn1C,86.4*,0.0,-2.1,-0.1,31.7,-24.7
COc1ccc(C2C(C(=O)c3ccc(C)o3)=C(O)C(=O)N2c2cc(C)on2)cc1OC (configuration not stated),3.1,0.0,-2.5,3.8,7.4,60.5*
O=S(=O)(c1ccccc1Br)N(Cc1cn(Cc2ccccc2)nn1)C1CC1,.,.,.,.,-0.2,.
Cc1ccc(Nc2nc(CSc3nnnn3C)cs2)cc1,98.6*,0.2,-6.0,-5.9,2.1,10.7
CCN(CCOC(=O)Nc1ccc(Cl)cc1)C(=O)Nc1ccc(Cl)cc1,.,.,.,.,4.9,.
O=C(CCl)Nc1cc(-c2ccccc2)nn1-c1ccccc1,97.7*,-0.6,-4.0,-1.0,0.9,10.7
COc1cc(NC(=O)c2ccc(Cl)cc2)c(Cl)cc1NC(=O)c1cccnc1,-15.4,0.0,-4.8,-0.7,-1.3,62.8*
Cc1ccc(-n2[nH]c(=O)c3cccnc32)cc1,96.7*,-0.2,-11.9,-3.9,2.6,39.9
Cc1ccc(-c2nnc(SCC(=O)Nc3ccc(Oc4ccccc4)cc3)n2-c2ccc(Cl)cc2)cc1,.,.,.,.,7.7,.
CCOC(=O)c1ccc(C#Cc2ccc3c(c2)C(C)(C)CCS3)nc1,.,.,.,.,7.2,.
C=CCN1CCc2c(cc(O)c(O)c2Br)[C@@H](c2ccccc2)C1,98.8*,-0.1,-4.7,-2.9,9.2,.
O=S1(=O)c2ccc(N3CCC[C@H]3CO)cc2O[C@H]2CCN1C2,.,.,.,.,4.7,.
